The source of these data is PubChem BioAssay (NCATS).

Records with an inconclusive call do not appear. Where a call stands in place of a potency, no number is given. Calls of active or inactive are those of the source. Calls come from the whole dose curve; as a rule, active = well fitted cell-killing curve with a large enough effect; inconclusive = small, poorly fitted or top-dose-only effect, or effect the other way; inactive = no such curve, though single readings can be large or run the other way.
Potency is the fitted concentration of half-maximal effect.

A short description of one assay: Quantitative High-Throughput drug screen in 47 multiple myeloma cell lines against the NCATS MIPE library collection: FR4_PLB cell viability assay (AID 1918924; note: nearly all actives have a fitted effect of over 35% in size). Particulars: FR4_PLB myeloma cells viability, CellTiter-Glo ATP, 48 h; series mostly up to 45.8 µM. In outline:
(§1)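 We plated 500 myeloma cells per well, pinned in MIPE 4.0 compounds, and incubated for 48 hours at 37C. ATP was then quantified with CellTiter-Glo, with DMSO and media-only wells defining 100% and 0%.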
In general terms: ATP-based viability assays read luminescence as a measure of living cells.
In the case of `COc1ccnc2[nH]cc(C(=O)C(=O)N3CCN(C(=O)c4ccccc4)C[C@@H]3C)c12`, the Potency entry is “inactive”.

On to `O=C(NCc1ccccc1)[C@H](Cc1ccccc1)NC(=O)[C@@H]1O[C@@H]1C(=O)NCCc1ccc(O)cc1`, for which the Potency entry was “inactive”.

`CN(C)CC[C@H](c1ccc(Cl)cc1)c1ccccn1`: the Potency entry is “inactive”.

Take `C[C@]12CCC(=O)C=C1[C@@H]1CC1[C@H]1[C@H]3[C@@H]4C[C@H]4[C@@]4(CCC(=O)O4)[C@@]3(C)CC[C@H]12` (some centres undefined): the Potency result was “inactive”.

In the case of `COc1ccc2cc([S+]([O-])Cc3ncc(C)c(OC)c3C)nc2c1`, the Potency result is “inactive”.

As for `CC(=O)O[C@H]1C[C@@H]2CC[C@H]3[C@H]4C[C@H]([N+]5(C)CCCCC5)[C@@H](OC(C)=O)[C@@]4(C)CC[C@@H]3[C@@]2(C)C[C@H]1N1CCCCC1`, the Potency result was “inactive”.

For the molecule `N#Cc1ccc(COC[C@H]2O[C@@H](n3c(NCc4ccc(Cl)c(Cl)c4)nc4c(N)ncnc43)[C@@H](O)[C@@H]2O)cc1`, the Potency is 13200 nM (active).

Another assay in a line: Quantitative High-Throughput drug screen in 47 multiple myeloma cell lines against the NCATS MIPE library collection: Delta47_JCRB cell viability assay (AID 1918925; note: nearly all actives have a fitted effect of over 45% in size). Particulars: Delta47 myeloma viability, CellTiter-Glo ATP, 48 h; series mostly up to 45.8 µM. An outline of the steps: as §1
In the case of `O=C(O)C(=O)Nc1cccc(C2=NN=N[N]2)c1`, the Potency result was “inactive”.

On to `C=CC[C@@H]1C=C(C)C[C@H](C)C[C@H](OC)[C@H]2O[C@@](O)(C(=O)C(=O)N3CCCC[C@H]3C(=O)O[C@H](C(C)=C[C@@H]3CC[C@H](O)[C@H](OC)C3)[C@@H](C)[C@@H](O)CC1=O)[C@@H](C)C[C@@H]2OC`, for which the Potency is 1870 nM (active).

As for `CCc1cnn2c(NCc3ccc[n+]([O-])c3)cc(N3CCCC[C@@H]3CCO)nc12`, the Potency was 33.2 nM (active).

In the case of `CC(=CC(=O)Nc1ccccc1C(=O)O)c1ccc2ccccc2c1`, the Potency was 14800 nM (active).

Take `C[C@@H](Oc1ccc2[nH]nc(C=Cc3cnn(CCO)c3)c2c1)c1c(Cl)cncc1Cl`: the Potency is 469 nM (active).

For `COc1cc2c(cc1O)CCC1C2CC[C@@]2(C)C1CC[C@@H]2O` (some centres undefined), the Potency is 2640 nM (active).

On to `CNC(=O)c1ccc(Nc2cc(Nc3ccccc3S(=O)(=O)C(C)C)c3cc[nH]c3n2)nc1`, for which the Potency is 662 nM (active).

Take `CC(=O)N[C@H]1[C@@H]([C@H](O)[C@H](O)CO)OC(C(=O)O)=C[C@@H]1N=C(N)N`: the Potency result was “inactive”.

In the case of `COc1ccc2c(c1OC)C(=O)OC2[C@H]1c2c(cc3c(c2OC)OCO3)CCN1C` (some centres undefined), the Potency is 187 nM (active).

With `O=C(O)C=Cc1ccc(Cn2ccnc2)cc1`, the Potency result is “inactive”.

Consider `Cc1cc(-c2nnc3n2CCCCC3)c(C)n1-c1ccccc1`, for which the Potency entry was “inactive”.

Take `O=c1[nH]c(=O)n([C@H]2C[C@@H](O)[C@@H](CO)O2)cc1F`: the Potency is 18700 nM (active).

With `CO[C@@H]1[C@@H](O)[C@H](O)[C@@H](n2c3c(Cl)cccc3c3c4c(c5c6cccc(Cl)c6[nH]c5c32)C(=O)NC4=O)O[C@@H]1CO`, the Potency is 590 nM (active).

As to `CC(=O)OCC(=O)[C@@]1(O)CC[C@H]2[C@@H]3CCC4=CC(=O)CC[C@]4(C)[C@@H]3C(=O)C[C@@]21C`, the Potency result is “inactive”.

Turning to `CNC(=O)c1cccc(-c2ccc3c(N4CCOC[C@H]4C)nc(N4CCOC[C@H]4C)nc3n2)c1`, the Potency is 29.6 nM (active).

For `O=C(Nc1nnc(-c2ccco2)o1)c1cc(-c2ccccc2)nc2ccccc12`, the Potency was 18700 nM (active).

`COc1cccc2c1C(=O)c1c(O)c3c(c(O)c1C2=O)C[C@@](O)(C(C)=O)C[C@H]3O[C@H]1C[C@H](N)[C@H](O)[C@H](C)O1`: the Potency is 41.8 nM (active).

For `CN(C)CC[C@H](c1ccc(Cl)cc1)c1ccccn1`, the Potency entry is “inactive”.

`C[C@]12CCC(=O)C=C1[C@@H]1CC1[C@H]1[C@H]3[C@@H]4C[C@H]4[C@@]4(CCC(=O)O4)[C@@]3(C)CC[C@H]12` (some centres undefined): the Potency entry is “inactive”.

Consider `CC(=O)O[C@H]1C[C@@H]2CC[C@H]3[C@H]4C[C@H]([N+]5(C)CCCCC5)[C@@H](OC(C)=O)[C@@]4(C)CC[C@@H]3[C@@]2(C)C[C@H]1N1CCCCC1`, for which the Potency result is “inactive”.

For `N#Cc1ccc(COC[C@H]2O[C@@H](n3c(NCc4ccc(Cl)c(Cl)c4)nc4c(N)ncnc43)[C@@H](O)[C@@H]2O)cc1`, the Potency was 16600 nM (active).

The next assay in a line: Quantitative High-Throughput drug screen in 47 multiple myeloma cell lines against the NCATS MIPE library collection: EJM_DSMZ cell viability assay (AID 1918926; note: nearly all actives have a fitted effect of over 30% in size). Particulars: EJM myeloma cell viability, CellTiter-Glo ATP, 48 h; series mostly up to 45.8 µM. An outline of the steps:
as §1
For the molecule `CN1[C@H]2CC(OC(=O)[C@@H](CO)c3ccccc3)C[C@H]1[C@H]1O[C@H]12` (some centres undefined), the Potency result is “inactive”.

Regarding `Cc1ccc(O)c(C(CCN(C(C)C)C(C)C)c2ccccc2)c1` (centres undefined), the Potency is 1.7 nM (active).

For the molecule `CC[C@H]1OC(=O)[C@H](C)[C@@H](O[C@H]2C[C@@](C)(OC)[C@@H](O)[C@H](C)O2)[C@H](C)[C@@H](O[C@@H]2O[C@@H](C)C[C@H](N(C)C)[C@@H]2O)[C@](C)(O)C[C@@H](C)C(=O)[C@H](C)[C@@H](O)[C@]1(C)O`, the Potency result is “inactive”.

Regarding `CON=C(C(=O)N[C@@H]1C(=O)N2C(C(=O)O)=C(CSC(=O)c3ccco3)CS[C@H]12)c1csc(N)n1`, the Potency result is “inactive”.

On to `O=C(C=CC=Cc1ccc2c(c1)OCO2)N1CCCCC1`, for which the Potency result was “inactive”.

With `CON=C(C(=O)N[C@@H]1C(=O)N2C(C(=O)O)=C(Cn3ccc(=N)n3CCO)CS[C@H]12)c1csc(N)n1`, the Potency entry was “inactive”.

For `N=c1ccn2c(n1)O[C@H]1[C@@H](O)[C@@H](CO)O[C@H]12`, the Potency entry is “inactive”.

Consider `CC(=O)N[C@H]1[C@@H]([C@H](O)[C@H](O)CO)OC(C(=O)O)=C[C@@H]1N=C(N)N`, for which the Potency result was “inactive”.

For `NC(=O)c1ncn([C@@H]2O[C@H](CO)[C@@H](O)[C@@H]2O)c1N`, the Potency entry is “inactive”.

Consider `CN[C@H](CC(C)C)C(=O)N[C@H]1C(=O)N[C@@H](CC(N)=O)C(=O)N[C@@H]2C(=O)N[C@H]3C(=O)N[C@H](C(=O)N[C@H](C(=O)O)c4cc(O)cc(O)c4-c4cc3ccc4O)[C@H](O)c3ccc(c(Cl)c3)Oc3cc2cc(c3O[C@@H]2O[C@H](CO)[C@@H](O)[C@H](O)[C@@H]2O[C@H]2C[C@](C)(N)[C@H](O)[C@H](C)O2)Oc2ccc(cc2Cl)[C@H]1O`, for which the Potency entry was “inactive”.

Turning to `Cc1onc(-c2ccccc2)c1C(=O)N[C@@H]1C(=O)N2[C@@H](C(=O)O)C(C)(C)S[C@@H]12`, the Potency entry is “inactive”.

As for `O=C(NNC(=O)c1ccc(CNS(=O)(=O)c2ccc(F)c(Cl)c2)cc1)c1ccccc1`, the Potency entry is “inactive”.

For `OC[C@@H](O)[C@@H](O)[C@H](O)[C@@H](O)CO`, the Potency result is “inactive”.

With `COc1ccnc2[nH]cc(C(=O)C(=O)N3CCN(C(=O)c4ccccc4)C[C@@H]3C)c12`, the Potency entry was “inactive”.

Regarding `O=C(NCc1ccccc1)[C@H](Cc1ccccc1)NC(=O)[C@@H]1O[C@@H]1C(=O)NCCc1ccc(O)cc1`, the Potency is 83.3 nM (active).

On to `COc1ccc2cc([S+]([O-])Cc3ncc(C)c(OC)c3C)nc2c1`, for which the Potency result was “inactive”.
